Test results reported in PubChem BioAssay AID1220 (Sanford-Burnham Center for Chemical Genomics, 2008).
In all, about 190,000 compounds went through this assay and about 1,300 (0.68%) were called active. For the sample, actives were picked, then their nearest neighbours and some compounds at random. Values without a mark were called inactive. Rule as the data show it: active = inhibition above about 50%; inactive = the rest.

The compounds below were run against Mannose-6-phosphate isomerase (Homo sapiens) (UniProt P34949) (assay: human PMI inhibitors, high substrate, primary screen, biochemical, fluorescence intensity, high mannose 6-phosphate (AID 1220)). Conditions: recombinant PMI enzyme, coupled fluorescence intensity; at 20 µM; stronger effect = higher value.
Mannose-6-phosphate isomerase (Homo sapiens), sequence (P34949 whole entry, looked up): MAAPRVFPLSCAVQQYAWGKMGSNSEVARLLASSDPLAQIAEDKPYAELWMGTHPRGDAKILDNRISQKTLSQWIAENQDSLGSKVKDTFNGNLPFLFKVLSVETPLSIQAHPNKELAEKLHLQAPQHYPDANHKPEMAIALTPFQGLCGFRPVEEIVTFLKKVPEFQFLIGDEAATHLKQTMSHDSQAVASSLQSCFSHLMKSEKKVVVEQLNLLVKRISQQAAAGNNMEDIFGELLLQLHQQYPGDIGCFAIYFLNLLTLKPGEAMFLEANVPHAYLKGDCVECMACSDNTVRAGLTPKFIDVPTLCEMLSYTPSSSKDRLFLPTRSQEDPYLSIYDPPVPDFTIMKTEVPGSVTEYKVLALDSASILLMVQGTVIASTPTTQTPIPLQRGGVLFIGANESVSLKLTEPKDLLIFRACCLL
For `CC1(C)CC(=O)c2cnc3c(C#N)cnn3c2C1`, the inhibition was 6.6%. `O=C(COc1cccnc1[N+](=O)[O-])NCc1ccco1` was tested, and the inhibition was 65.7% (active). `COc1ccc(CC(=O)OC(C)CN2CCOCC2)cc1` (stereo not drawn) gave an inhibition of -1.4%. For `Cc1cccc(N2CCN(C(=S)Nc3ccc4nc(N5CCN(C)CC5)cc(C)c4c3)CC2)c1C`, the inhibition was 16.2%. For `COc1ccc(C(=O)CCN2CCN(c3ccccc3F)CC2)cc1`, the inhibition was 17.7%. `O=C(NC1CC1)c1cc(Cl)ccc1[N+](=O)[O-]` gave an inhibition of 12.7%. In the case of `CCC(=O)Nc1ccc(N2CCN(S(C)(=O)=O)CC2)cc1`, the inhibition is reported as 3.4%. `FCCCOc1ccc(-c2nccc(-c3ccc(Br)cc3)n2)cc1` gave an inhibition of 8.4%. Compound `CCc1c(C)c(C#N)c2nc3ccccc3n2c1NCc1ccco1` has an inhibition of -6.6%. `COc1ccc(NC(=O)c2cc(S(=O)(=O)N3CCCCC3)ccc2N2CCCCC2)cn1` was tested, and the inhibition was 55.3% (active). Work on `O=C1COc2ccc3ccccc3c2CN1` yielded an inhibition of -0.8%. Compound `COc1ccc(NC(C)C(=O)Nc2cc(C(F)(F)F)ccc2N2CCOCC2)c(OC)c1` (stereo not drawn) has an inhibition of 24%. Work on `Cc1cc(C2=NNC(=NCCc3ccccc3)SC2)c(C)n1CC1CCCO1` (stereo not drawn) yielded an inhibition of -32.7%. In the case of `Oc1ccc(CN2CCC(Cc3ccccc3)CC2)c2cccnc12`, the inhibition is reported as 46.2%. With `CCN1C(=O)/C(=C\C=C2/C=CC=CN2CC)SC1=S` the inhibition was 65.6% (active). `CCOc1ccc(N=C2Sc3nc4ccc(C)cc4cc3CN2CCOC)cc1` was tested, and the inhibition was 9.3%. Compound `O=C(c1cc(C(=O)c2ccco2)cc(C(=O)c2ccco2)c1)c1ccco1` has an inhibition of 6.2%. With `CC1CC(C)CN(CC(=O)NC(c2ccccc2)c2ccccc2)C1` (stereo not drawn) the inhibition was -6.3%. `COCCn1c(SCc2cccnc2)nnc1-c1ccco1` was tested, and the inhibition was -18.7%. For `O=C1C2C3C=CC(C3)C2C(=O)N1Cc1ccccc1` (stereo not drawn), the inhibition was 10%. For `COC(=O)c1ccc(C(=O)Nc2ccc(C(C)C)cc2N)cc1`, the inhibition was -2.9%. In the case of `Cc1cccc(NS(=O)(=O)c2cc(C(=O)N3CCOCC3)ccc2Cl)c1`, the inhibition is reported as 6.8%. For `Oc1ccc(NCc2cccc(OCc3ccc(F)cc3)c2)cc1`, the inhibition was 51.3% (active). Compound `Cc1cc(Nc2ccccc2)nc(N2CCOCC2)n1` has an inhibition of -4.3%. In the case of `Nc1nc(NCc2ccco2)nn1-c1ccccc1`, the inhibition is reported as 2%. For `Cc1ccc(Cn2c(=O)sc3ccccc3c2=O)cc1`, the inhibition was 8%. Compound `Cc1ccc(C)c(S(=O)(=O)Nc2ccccc2C(=O)Nc2cc(C)on2)c1` has an inhibition of 8.8%. For `Cc1ccccc1NC(=S)N1CCCC1`, the inhibition was 52.6% (active). For `CCOC(=O)c1nn(-c2ccc(F)cc2)c(=O)c2c(N)scc12`, the inhibition was 62.3% (active). Compound `CC(C)C(=O)Nc1ncc2c(n1)CC(c1cccs1)CC2=O` (stereo not drawn) has an inhibition of 4%. In the case of `O/C(=C\c1ccc2ccccc2n1)c1ccc(O)cc1O`, the inhibition is reported as -10.3%. Work on `O=C(O)CN1C(=O)/C(=C/c2ccsc2)SC1=S` yielded an inhibition of -5.3%. Compound `CCOC(=O)c1c(CC(C)C)csc1N` has an inhibition of 34.4%. Work on `CCOC(=O)C(NC(=O)Nc1ccccc1)(OCC)C(F)(F)F` (stereo not drawn) yielded an inhibition of 5.2%. With `CCC(=O)Nc1cccc(NC(=O)COc2ccc(OC)cc2)c1` the inhibition was 6.7%. Work on `O=S(=O)(Cc1ccc(Cl)cc1)NCC1CCCO1` (stereo not drawn) yielded an inhibition of 14.9%. `Oc1ccc(C=NC2CCCCC2)c(O)c1` gave an inhibition of 29%. `CCCn1c(O)c(CN2CCCCC2)c(C)c(C#N)c1=O` was tested, and the inhibition was 57.4% (active). Compound `CC(=O)N(C)c1ccc(NC(=S)Nc2ccccc2)cc1` has an inhibition of 2.5%. `CC(=O)Nc1cccc(NC(=O)Nc2ccc(F)cc2F)c1` showed an inhibition of 19.6%. With `COc1cccc(CN(c2ccc3c(c2)CCC3)S(=O)(=O)c2ccc(-n3cnnn3)c(OC)c2)c1` the inhibition was -3.4%. `Cc1ccc(NC2=C/C(=N\S(=O)(=O)c3cccs3)c3ccccc3C2=O)c(C)c1` was tested, and the inhibition was 50.1% (active). `CC(=C1C2C=CC1C1C(=O)NC(=O)C21)c1ccccc1` (stereo not drawn) gave an inhibition of 3.8%. `Cn1c(CNc2nc3ccccc3n2C)nc2ccccc21` gave an inhibition of 3.4%. `C=CCNC(=S)Nc1cccc(N)c1` was tested, and the inhibition was 57.6% (active). `Cc1cc(C(=O)CSCCCn2c(=O)[nH]c3ccccc32)c(C)n1C` was tested, and the inhibition was -21.9%. `COC(=O)C1=C(C)N(CCc2ccc(OC)c(OC)c2)C(=O)C1` showed an inhibition of -10.6%. With `CC(=O)c1cccc(N/C=C\C(=O)c2ccc(C)cc2)c1` the inhibition was 1.9%.
